# Measured values published in the supplement of paper PMC3334620.
# In all, about 33,000 sequences were measured (“E-score (-0.5 to 0.5)”: median about -0.054, highest 2% from about 0.39 on). The list comes from a sample in which the highest values are over-represented; it also holds similar and randomly drawn sequences.
# Target: Ylr278c (UniProt Q05854)
# Assay: PBM E-score (8-mer binding enrichment) (E-score (-0.5 to 0.5)); higher = stronger / more preferred TF binding
# Conditions: protein concentration: 200 nM; construct: GST-DNA-binding domain
# Method: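 Universal 'all 10-mer' protein binding microarrays (Agilent AMADID 015681) probed with GST-tagged S. cerevisiae TFs (full-length or DBD) made by in vitro transcription/translation (PURExpress), about 100-200 nM. Bound TF was detected with fluorescent anti-GST. Each ungapped 8-mer (which stands for itself and its reverse complement) is scored by the PBM enrichment score (E-score), a modified Wilcoxon-Mann-Whitney statistic from -0.5 to +0.5, computed with the Universal PBM Analysis Suite. Scale: above 0.35 generally sequence-specific binding.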
# UniProt Q05854, sequence (Q05854 whole entry): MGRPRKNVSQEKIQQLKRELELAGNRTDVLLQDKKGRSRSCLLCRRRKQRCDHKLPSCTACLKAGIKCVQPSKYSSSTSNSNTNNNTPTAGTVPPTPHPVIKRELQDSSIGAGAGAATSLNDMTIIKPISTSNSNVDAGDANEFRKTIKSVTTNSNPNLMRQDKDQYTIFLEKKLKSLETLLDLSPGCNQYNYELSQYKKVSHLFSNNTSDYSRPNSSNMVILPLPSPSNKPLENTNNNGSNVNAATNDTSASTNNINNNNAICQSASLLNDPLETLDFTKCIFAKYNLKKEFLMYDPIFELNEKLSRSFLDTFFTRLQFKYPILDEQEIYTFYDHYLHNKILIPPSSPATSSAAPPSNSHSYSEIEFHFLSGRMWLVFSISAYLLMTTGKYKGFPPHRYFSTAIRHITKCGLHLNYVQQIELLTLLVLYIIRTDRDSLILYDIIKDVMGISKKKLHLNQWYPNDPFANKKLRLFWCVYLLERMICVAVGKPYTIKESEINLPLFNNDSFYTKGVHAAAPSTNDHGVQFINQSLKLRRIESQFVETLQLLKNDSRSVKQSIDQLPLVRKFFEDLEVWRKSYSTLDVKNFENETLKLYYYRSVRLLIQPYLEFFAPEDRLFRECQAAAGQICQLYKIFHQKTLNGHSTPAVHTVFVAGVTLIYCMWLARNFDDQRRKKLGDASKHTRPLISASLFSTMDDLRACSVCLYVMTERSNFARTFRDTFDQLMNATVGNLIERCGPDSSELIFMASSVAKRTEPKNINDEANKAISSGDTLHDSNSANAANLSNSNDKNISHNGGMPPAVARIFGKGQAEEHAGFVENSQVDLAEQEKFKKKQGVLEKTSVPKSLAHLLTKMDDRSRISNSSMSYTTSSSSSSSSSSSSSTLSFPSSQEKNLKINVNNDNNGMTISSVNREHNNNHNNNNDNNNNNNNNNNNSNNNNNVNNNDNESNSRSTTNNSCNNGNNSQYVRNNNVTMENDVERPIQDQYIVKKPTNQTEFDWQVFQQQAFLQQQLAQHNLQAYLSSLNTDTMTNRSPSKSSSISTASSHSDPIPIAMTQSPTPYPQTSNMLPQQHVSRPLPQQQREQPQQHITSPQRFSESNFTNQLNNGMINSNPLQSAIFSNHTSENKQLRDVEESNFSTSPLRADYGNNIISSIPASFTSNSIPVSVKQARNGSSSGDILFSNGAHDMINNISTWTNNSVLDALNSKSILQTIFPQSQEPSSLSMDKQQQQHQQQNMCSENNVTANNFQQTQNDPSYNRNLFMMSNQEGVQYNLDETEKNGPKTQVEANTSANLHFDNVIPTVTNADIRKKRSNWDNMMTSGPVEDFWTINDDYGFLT
row,Sequence,PBM E-score
1,ATAGCTCG,-0.0396
2,AATTCTCC,0.407
3,AAGTCCGC,0.46
4,GTGCAACA,-0.184
5,GACGGAGC,0.378
6,AACCCGGC,0.313
7,CTCCGGAC,0.477
8,TACATTCA,-0.223
9,ACCGCCGG,0.403
10,ACCGCGGC,0.305
11,AGGCGTAT,-0.308
12,CCAGTCCA,-0.17
13,CAATTCCC,0.19
14,CCCGGACG,0.273
15,CCCCGGCG,0.348
16,TGCCGAAA,0.325
17,GCCCTTCC,-0.0379
18,GTATCGAA,-0.103
19,TAGGACAA,-0.233
20,CGCAATTA,0.23
21,ATGGAGAA,0.148
22,AGAATTCC,0.283
23,CTGAGCAG,-0.238
24,ACGGAAAA,0.346
25,GCACCGTA,0.0145

row,Sequence,PBM E-score
1,ATTCCGAG,0.445
2,GCCGCGAA,0.233
3,CTCTGACC,-0.148
4,ATCCGAGA,0.299
5,CCGGAACG,0.411
6,CGCCGCAG,0.264
7,CCGGAACA,0.442
8,CTCGGAAC,0.381
9,AAGTTCAA,0.118
10,GTGCGGAA,0.265
11,ATGCTAGC,0.00697
12,CGCCGGGA,0.412
13,CTGAACCC,-0.0929
14,AGGTCAAA,-0.237
15,CCGGATCA,0.385
16,GGCGGATA,0.293
17,CTCGGAAA,0.374
18,CGACCGAA,0.148
19,GACTCCTC,-0.135
20,AGAGATGC,-0.0846
21,AATATTGT,0.0529
22,ACGGATCG,0.142
23,GAAATGAC,-0.0184
24,CATAGCCG,0.23
25,GAATTGCC,0.182

row,Sequence,PBM E-score
1,AGCCCGGG,0.328
2,GCCTCATA,-0.00634
3,AACTTCTG,-0.197
4,GAGCCGGA,0.407
5,CCGCCCGG,0.402
6,CGCTCCCA,0.0833
7,AGGCCGGC,0.342
8,AAGCAATT,-0.0901
9,GTCGTCGA,-0.121
10,AACCCGAT,0.29
11,AAGGAGTA,-0.0326
12,CCGGACTA,0.458
13,GCCAGAGC,-0.222
14,ACACCGGC,0.355
15,ATAGTGTA,-0.188
16,AGCGGATA,0.287
17,AAAATCGA,-0.177
18,GCGCGGAA,0.387
19,ACAGTGAG,-0.301
20,ATAATGCA,-0.276
21,CACTGTAC,-0.378
22,AACTCCTG,0.152
23,AACGGAAC,0.322
24,ATTCCGCG,0.439
25,AGGTAGCA,-0.197

row,Sequence,PBM E-score
1,ATCTAGTG,-0.173
2,ACCCCGAA,0.392
3,CGTCGTTC,0.137
4,CTCGGAAG,0.303
5,GGGTAACC,-0.0903
6,CCACCGGA,0.455
7,AGCTCCTA,-0.0358
8,CTGATTTC,-0.0243
9,ATCCGAAC,0.344
10,TATCGGAA,0.413
11,CATGTCCG,0.384
12,AATAGATT,-0.0366
13,CCGCCGCA,0.266
14,AAACCTCC,0.147
15,AGGTCCAA,-0.179
16,AAGGCCGG,0.434
17,CGGAGGAG,0.417
18,ACTGTCAG,-0.147
19,GCGGCGCC,0.289
20,AGATCGCC,-0.00696
21,ACATCAAC,0.05
22,CCAATGTC,-0.156
23,CTCCCCGC,0.288
24,CGCGGACC,0.386
25,CATCCCCC,-0.0212

row,Sequence,PBM E-score
1,ATAACTTG,-0.14
2,AGGAGAGA,-0.136
3,ACGCTCCC,0.0269
4,CCCCGGTA,0.329
5,CAAGTATC,-0.152
6,AAACAGCA,0.0669
7,GGGGAGAC,0.0986
8,ACGCCGAC,0.343
9,ACGCAGAA,-0.0444
10,ATTTTCCC,0.063
11,ATCCCCCG,0.3
12,AATTTGGC,-0.131
13,ACGGATTC,0.246
14,CATAGGAG,-0.136
15,CGGAAATA,0.451
16,CAATTCCA,-0.0617
17,ACGGCGGA,0.37
18,CATTTCCC,0.161
19,CACCGGAC,0.439
20,CCCAGTCC,-0.0128
21,GGGCGTTA,-0.101
22,CGGAGACG,0.415
23,AGCCGGGA,0.272
24,TAGTCATA,-0.145
25,AACATGAC,-0.0624

row,Sequence,PBM E-score
1,ACCCGGAT,0.238
2,GACTTTCC,0.137
3,AATTCGGA,0.449
4,ATCTCCAG,-0.0917
5,CCGCCCCG,0.42
6,GCCGATAA,0.301
7,CTGACATC,-0.0317
8,ATTGGCCC,-0.211
9,ACCTCTGA,-0.0775
10,GATCCGAA,0.33
11,AATCCGCG,0.323
12,AAGCGAAG,-0.0624
13,GGACCAAA,0.187
14,TTCGGAAA,0.419
15,ACTGTTTC,-0.0349
16,ATTATCCC,0.0767
17,ACACTGCC,0.154
18,GCCTTTAC,-0.0652
19,TCCCGGCA,0.333
20,GCAGACGA,-0.119
21,TAGCCACA,-0.289
22,CACACCGG,0.283
23,AGGCCGTA,0.0868
24,ATTCCAAG,-0.077
25,AGAGTCCG,0.347

row,Sequence,PBM E-score
1,GAAATCGC,0.214
2,ATCTAGTC,0.0095
3,ACCGACAA,0.199
4,TACTCGGA,0.342
5,GTCTTACA,-0.252
6,AATGCCGT,0.381
7,AGTCCGGA,0.476
8,ACGATGAG,-0.0386
9,CCCCGGAG,0.48
10,ACACACTA,-0.13
11,ATGGTGTG,-0.23
12,ATTCCTGC,0.0732
13,AATTCCGT,0.441
14,CTGATCTC,-0.0675
15,GGGATCCC,0.325
16,ACTCCAGA,-0.112
17,AAGCCGGA,0.417
18,AGGAGGTC,-0.0814
19,CGACCCCG,0.247
20,CCGCCGCC,0.304
21,TCCGCTAA,0.267
22,CGTCCGAC,0.243
23,ATAGACCG,0.0141
24,ACGGACGG,0.209
25,ACATTGGT,-0.1

row,Sequence,PBM E-score
1,CCGTCTCA,0.0735
2,ACTGCATC,-0.142
3,GTACCGGA,0.415
4,ACCCCGAC,0.39
5,GCCTCCGC,0.361
6,GCGCGCAA,0.219
7,ATCCGGTA,0.294
8,ATGTTAGC,-0.0158
9,TATTCGGA,0.408
10,ACTAGTGG,-0.0388
11,TAAAGACA,-0.186
12,CGGAGCTC,0.441
13,CTTTCCGA,0.354
14,ATTCCGCC,0.418
15,TACCCGCA,0.157
16,CCACTCCA,-0.0346
17,AGGCGGCG,0.193
18,ATCGGTCC,0.325
19,CTCCTATC,-0.0262
20,ATAAATAT,0.106
21,ACTCTCCA,-0.0794
22,TGGAATAA,-0.0106
23,ACTCCTGC,0.165
24,ACCGGAGC,0.448
25,ACCTAAGC,0.0293

row,Sequence,PBM E-score
1,CAGCTTCC,-0.0366
2,ACCGCCGC,0.235
3,CGGAAAAC,0.373
4,ATCCGACC,0.234
5,CCGGAATC,0.435
6,AGCCTCCG,0.381
7,AAGACAGC,-0.0488
8,TACCAGGA,-0.0496
9,AAAGTCCA,-0.0593
10,CAGGCTAA,-0.247
11,ACCCGGTA,0.161
12,CCGCGCGG,0.433
13,CATCACAG,-0.108
14,AAATCCGT,0.362
15,AAATCAAC,-0.111
16,CCCCGGGC,0.342
17,AGAAAGAT,-0.103
18,AGCTCCGA,0.47
19,GTTTCCGA,0.369
20,CCGGGAAG,0.334
21,AATGGGTG,-0.0286
22,GGAGAGTA,0.243
23,ACGGAGGA,0.383
24,AAAGCCGT,0.137
25,ATACGGAG,0.425

row,Sequence,PBM E-score
1,AGTCCGCC,0.424
2,CCTTCTGC,-0.136
3,CGGCCGCA,0.249
4,AACAGTTC,-0.0219
5,CCGACGCC,0.361
6,CGACTCCG,0.406
7,GCCCGGGC,0.356
8,TCGGAGCA,0.455
9,AACACCGG,0.411
10,CCCGGGAA,0.348
11,CGACTCCA,-0.0167
12,AACCGGAA,0.391
13,GTCAGCAA,-0.18
14,CCCCGGCC,0.287
15,CACCCGGA,0.365
16,CAGAGAGC,-0.184
17,ATAGATGG,-0.132
18,CGAGCTTC,0.028
19,ATTTCGGC,0.275
20,CCCCGCAA,0.225
21,CCGATCGG,0.43
22,CCGTTCCA,0.0158
23,AACAAGCA,0.0514
24,ACCGGCGA,0.379
25,ATCCTCCG,0.431

row,Sequence,PBM E-score
1,GCGGAACC,0.254
2,GGGAGTCA,-0.00639
3,AGCGGACA,0.294
4,AGTCCGTG,0.343
5,GCGTATAC,-0.00732
6,CGTGGGCA,-0.16
7,AAACTGCC,-0.0969
8,GGCACTAC,-0.0733
9,CGGAGAAC,0.445
10,ATCCCGTC,0.231
11,GAAACCAA,0.0455
12,CTCTCCGA,0.394
13,CCACTCCG,0.437
14,GGCTTGCA,-0.118
15,CAGTCATG,-0.129
16,AGTATCAC,-0.0655
17,ATATTCCC,0.277
18,ATGCCCCA,-0.0328
19,ATTTTCCA,0.0304
20,ATCCGAAT,0.395
21,CCCGGACA,0.405
22,CCGATTCG,0.267
23,AAGCCCAG,-0.143
24,CTCCGCGC,0.429
25,GGCCGACA,0.248

row,Sequence,PBM E-score
1,CAACTGGG,-0.0669
2,GCAACTCC,0.327
3,GAGCCTAC,0.0364
4,AATGCTTC,0.0555
5,AACCTAGG,-0.102
6,CTCAGGAG,-0.171
7,AGGCCGAC,0.324
8,ATGACGAG,-0.153
9,CACCGAGA,0.034
10,CAGGAGGC,-0.0031
11,CTGGCGGC,0.207
12,GCGATATA,0.00114
13,CGTTGGAA,-0.0729
14,CAAGTTAC,0.0544
15,ATTGATCC,0.282
16,GACGGAGA,0.453
17,CGGACTCA,0.384
18,GTGGAATA,0.0653
19,CGGATTTA,0.451
20,ATTCTCCG,0.474
21,CACCGATA,0.194
22,CGACCGGA,0.409
23,TACGGACA,0.257
24,GCTCCGAA,0.464
25,GAAACCTC,0.0208

row,Sequence,PBM E-score
1,CCCCTTAG,0.0521
2,GCATGGCA,0.0442
3,CTATCGGA,0.444
4,CTAAACAC,-0.033
5,GTCAGGAC,-0.266
6,CGTCCAGC,-0.233
7,CAATGGGC,-0.106
8,AGGGATTA,-0.223
9,CTCCGGTC,0.455
10,CAGGAGTA,-0.0482
11,CTCCCAGC,-0.0468
12,AAGTGGTA,-0.0771
13,ATGCGCTC,-0.034
14,CAGGGGGC,-0.125
15,CAGAATAG,-0.179
16,CCGTTGAG,0.0643
17,AATCTATG,-0.0536
18,AACCGGTG,0.282
19,CGGCCGAG,0.279
20,GAAACTCC,0.399
21,CGATTCCG,0.396
22,CATTCCGG,0.384
23,AGGGCTAA,-0.0787
24,CTGCGACA,0.094
25,ATCGGCGA,0.327

row,Sequence,PBM E-score
1,GACCGAAC,0.122
2,AACCGTGA,-0.0334
3,AGTGGTGG,-0.158
4,ATATCCGA,0.387
5,CAGCTATG,-0.344
6,AGGGTTAG,-0.249
7,ACGCCGGC,0.421
8,TACGGCAA,0.129
9,ATAGCGAA,-0.144
10,GCGGACAA,0.398
11,CGACGGAG,0.421
12,CGGATGTC,0.4
13,ACGATCGG,0.334
14,ACTCAATA,-0.101
15,CAGGATCG,0.00336
16,TAGCCATA,-0.329
17,ATGCCGGC,0.372
18,AAAGGCCG,0.37
19,ATCCAGAT,-0.146
